Screening data from PubChem BioAssay.
tim23-1 inh = growth inhibitors of tim23-1 mutant yeast | S. cerevisiae tim23-1 growth, BacTiter-Glo luminescence, 24 h | inhibition, % at 20 µM | hit rate 1.3% among 330,000;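 active = growth inhibition of the mutant yeast at or above 50%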;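 note: temperature-sensitive mutant grown at 25 °C; plate controls were DMSO-treated mutant yeast for no effect and medium wells lacking yeast for full effect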
NALP1 inh = NALP1 inhibition; S. cerevisiae NALP1/ASC/caspase-1 growth, X-gal OD620, 72 h; inhibition, % at 10 µM; hit rate 0.61% among 280,000; AID 2071; in the data active = inhibition mostly above about 24%, no sharp cut-off; inactive = mostly below about 32%
TIM10 inh = growth inhibitors of TIM10 yeast strain; S. cerevisiae TIM10 strain growth, BacTiter-Glo luminescence, 24 h; inhibition, % at 10 µM; hit rate 1.4% among 330,000;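 active = inhibition of 40% or more at the single tested concentration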;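 note: wild-type TIM10 isogenic control strain grown at permissive 25 °C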
PfHsp90 set2 = inhibits growth of yeast expressing Plasmodium falciparum Hsp90; inhibition, % at 9.4 µM; AID 504621; S. cerevisiae expressing PfHsp90, BacTiter-Glo ATP, 48 h; yeast lacking PDR1 and PDR3 efflux regulators; hit rate 0.32% among 310,000;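 active = every replicate shows inhibition above about 80%, whatever the replicate mean, limit read from the data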;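 note: 0% = DMSO neutral controls and 100% = 20 µM radicicol positive controls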
tim10-1 inh = tim10-1 yeast growth inhibition | AID 463190 | inhibition, % at 20 µM | S. cerevisiae tim10-1 ts strain growth, BacTiter-Glo, 24 h | hit rate 2.2% among 330,000;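 active = inhibition of at least 40%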;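 note: mutant grown at 25 °C; 0% = DMSO wells with yeast and 100% = wells holding no yeast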
NLRP3 yeast inh = NALP3 inhibition in yeast | Yeast reconstituted NLRP3/ASC/caspase-1, beta-gal luminescence, 24 h | inhibition, % at 10 µM | hit rate 0.39% among 330,000;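 active = inhibition of 50% or more; inactive = inhibition below 50%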;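 note: plate controls were induced DMSO wells for no effect and uninduced yeast grown without galactose for full effect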
tim10-1 confirm = tim10-1 yeast growth inhibition, confirmed | shares compounds with tim10-1 inh | S. cerevisiae tim10-1 ts strain growth, BacTiter-Glo, 24 h | inhibition, % at 20 µM | hit rate 56% among 7,400;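 active = inhibition of yeast growth at or above a set limit in either of two repeat tests at 20 µM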;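 note: tim10-1 mutant grown at permissive 25 °C to find synthetic lethal compounds; 0% = DMSO yeast wells and 100% = medium wells without yeast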
tim10 confirm = confirmation of TIM10 yeast growth inhibitors; shares compounds with TIM10 inh; S. cerevisiae tim10 strain growth, BacTiter-Glo luminescence, 24 h; inhibition, % at 10 µM; hit rate 63% among 4,600; AID 463215;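 active = inhibition of yeast growth at or above a set limit in either of two replicates at 10 µM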;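 note: this counterscreen used the strain with wild-type TIM10; 0% = yeast with DMSO and 100% = medium wells lacking yeast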
tim23-1 confirm = tim23-1 yeast growth inhibition, confirmed. hit rate 83% among 4,400. inhibition, % at 20 µM. S. cerevisiae tim23-1 growth, BacTiter-Glo luminescence, 24 h. shares compounds with tim23-1 inh;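 active = inhibition above about 39% in either of two replicate wells at 20 µM, limit read from the data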;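 note: temperature-sensitive tim23-1 mutant grown at 25 °C; 0% = DMSO wells with yeast and 100% = medium wells without yeast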
The depositor's hits bear a star. Rows were chosen to be rich in hits. Some 4.2% of all compounds tested hit in one or more screens of this group.

For COc1ccc(C2CC2/C(C)=N/OC(=O)c2cccs2)cc1 (stereo not given) the results were tim23-1 inh 78*, NALP1 inh 10, TIM10 inh 65*, PfHsp90 set2 1, tim10-1 inh 66*, NLRP3 yeast inh 30, tim10-1 confirm 45*, tim10 confirm 86* and tim23-1 confirm 81*.
For CCN1C(=O)/C(=C\C(=O)c2cccs2)c2cc(Br)ccc21 the results were tim23-1 inh 72*, NALP1 inh 2, TIM10 inh 74*, PfHsp90 set2 103*, tim10-1 inh 49*, NLRP3 yeast inh 20, tim10-1 confirm 34*, tim10 confirm 65* and tim23-1 confirm 25.
For Cc1nc2ccccc2n1CCOc1ccccc1 the results were tim23-1 inh 11, NALP1 inh 19, TIM10 inh 5, PfHsp90 set2 -2, tim10-1 inh 11 and NLRP3 yeast inh 28.
COc1cc(N2C(=O)C=CC2=O)ccc1N1C(=O)C=CC1=O was read as PfHsp90 set2 30.
For COc1ccc(Nc2nc(-c3ccccc3)nc3ccccc23)cc1 the results were tim23-1 inh 67*, NALP1 inh 4, TIM10 inh 39, PfHsp90 set2 -9, tim10-1 inh 52*, NLRP3 yeast inh 25, tim10-1 confirm 40* and tim23-1 confirm 63*.
COc1ccc2c3n(nc2c1)CCN=C3c1cc(Cl)c(N)c(Cl)c1 was read as tim23-1 inh 55*, TIM10 inh 29, PfHsp90 set2 5, tim10-1 inh 42*, NLRP3 yeast inh 10, tim10-1 confirm 18 and tim23-1 confirm 51*.
For CCc1c(O)cc(=O)n(-c2ccccc2)c1-c1ccccc1 the results were tim23-1 inh 24, NALP1 inh 16, TIM10 inh 27, PfHsp90 set2 22, tim10-1 inh 21 and NLRP3 yeast inh 9.
Screening COc1ccc(C(=O)N2[C@@H](C(C)C)COc3cc(Br)ccc3S2(=O)=O)cc1 returned PfHsp90 set2 -41.
CSc1ccc(CN2CCc3c([nH]c4ccccc34)C2)cc1 was read as tim23-1 inh 9, NALP1 inh 31, TIM10 inh 33, PfHsp90 set2 3, tim10-1 inh 15 and NLRP3 yeast inh 13.
Screening COc1ccc([C@H]2Oc3cc(O)cc(O)c3C(=O)C2[C@@H]2C(=O)c3c(O)cc(O)cc3O[C@@H]2c2ccc(OC)cc2)cc1 (stereo not given in full) returned tim23-1 inh 60*, NALP1 inh 26, TIM10 inh 15, tim10-1 inh 49*, NLRP3 yeast inh 3, tim10-1 confirm 46* and tim23-1 confirm 49*.
Nc1ccccc1C#Cc1ccc2[nH]ccc2c1 was read as tim23-1 inh 63*, TIM10 inh 25, PfHsp90 set2 0, tim10-1 inh 44*, NLRP3 yeast inh 25, tim10-1 confirm 7 and tim23-1 confirm 53*.
CCN(Cc1ccccc1)C(c1ccncc1)c1nnnn1C(C)(C)C (stereo not given) was read as tim23-1 inh 53*, NALP1 inh 6, TIM10 inh 30, PfHsp90 set2 -22, tim10-1 inh 41*, NLRP3 yeast inh 3, tim10-1 confirm 39* and tim23-1 confirm 37.
Screening Oc1c(Cl)cc(Cl)cc1C=Nc1ccc2c(c1)OCCO2 returned tim23-1 inh 77*, NALP1 inh 5, TIM10 inh 47*, tim10-1 inh 46*, NLRP3 yeast inh -2, tim10-1 confirm 29, tim10 confirm 32* and tim23-1 confirm 81*.
